Compounds with a hit are over-represented: about 7.4% of the library has one in this group of screens.
ELG1 genotox = qHTS screen for small molecules that induce genotoxicity in human embryonic kidney (HEK293T) cells expressing luciferase-tagged ELG1; HEK293T ELG1-luciferase reporter, luminescence, 16 h; Potency, µM (series often up to 46 µM), for inactives: at the highest dose activity change, positive = activation, hits mostly activators; actives 1.3% (n = 330,000); AID 504466, 2011; also: % of control where 0% means no effect; nearly all actives have a fitted effect of over 60% in size
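16 hr compound incubation (37 °C, 5% CO2) of HEK293T cells carrying luciferase-tagged ELG1; luciferase then measured by ONE-Glo luminescence after 30 min at RT.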
SMN2 splice up = qHTS Assay for Enhancers of SMN2 Splice Variant Expression; actives 2.8% (n = 210,000); Potency, µM (top dose mostly 46.1 µM), inactives show top-dose activity change, positive = activation, most hits filed as activators; HEK293 SMN2-luciferase splicing reporter, luminescence, 30-36 h; also: % of control where 0% means no effect; nearly all actives have a fitted effect of over 55% in size
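HEK293 cells carry an SMN2 […]–luciferase reporter in which exon 7 inclusion puts luciferase in frame. Cells were plated 10-12 h before compound addition, then incubated 30-36 h at 37C. ONE-Glo luminescence was read; sodium butyrate at 4.5 mM final served as control.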
NPC1 promoter act = qHTS Assay for NPC1 Promoter Activators. Potency, µM (highest dose often 9.22 µM), without a hit: at the top dose activation, usual class: activators. actives 2.4% (n = 320,000). Huh7 NPC1 promoter luciferase reporter, 24 h; also: % of control where 0% means no effect; nearly all actives have a fitted effect of over 60% in size
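In 1536-well qHTS, Huh7 cells harboring an NPC1 promoter–luciferase construct received compound for 24 h; activation was quantified by luminescence following luciferase reagent addition.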
Rab9 promoter act = qHTS Assay for Rab9 Promoter Activators | Huh7 Rab9 promoter-luciferase reporter, luminescence, 24 h | Potency, µM (doses to about 9.22 µM), without a hit: at the top dose activation, negative = inhibition, actives largely listed as activators | actives 2.8% (n = 320,000); also: % of control where 0% means no effect; nearly all actives have a fitted effect of over 60% in size
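Stable Rab9-luc Huh7, 1500 cells/well, 2 h settle; cmpd in DMSO, 24 h, 37 °C/5% CO2; luciferase reagent 10 min RT; luminescence.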
FLuc modulator = qHTS profiling assay for firefly luciferase inhibitor/activator using purifed enzyme and Km concentrations of substrates (counterscreen for miR-21 project) | Luciferin 4-monooxygenase (Photinus pyralis), P08659 | purified FLuc, Km substrates, luminescence inhibition | Potency, µM (highest dose often 57.5 µM), for the others: at the top dose activity change, negative = inhibition, actives largely listed as inhibitors | actives 6.9% (n = 360,000);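 also: plate controls were vehicle for no effect and reference inhibitor for full effect; nearly all actives have a fitted effect of over 55% in size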
Target sequence (P08659 whole entry, looked up): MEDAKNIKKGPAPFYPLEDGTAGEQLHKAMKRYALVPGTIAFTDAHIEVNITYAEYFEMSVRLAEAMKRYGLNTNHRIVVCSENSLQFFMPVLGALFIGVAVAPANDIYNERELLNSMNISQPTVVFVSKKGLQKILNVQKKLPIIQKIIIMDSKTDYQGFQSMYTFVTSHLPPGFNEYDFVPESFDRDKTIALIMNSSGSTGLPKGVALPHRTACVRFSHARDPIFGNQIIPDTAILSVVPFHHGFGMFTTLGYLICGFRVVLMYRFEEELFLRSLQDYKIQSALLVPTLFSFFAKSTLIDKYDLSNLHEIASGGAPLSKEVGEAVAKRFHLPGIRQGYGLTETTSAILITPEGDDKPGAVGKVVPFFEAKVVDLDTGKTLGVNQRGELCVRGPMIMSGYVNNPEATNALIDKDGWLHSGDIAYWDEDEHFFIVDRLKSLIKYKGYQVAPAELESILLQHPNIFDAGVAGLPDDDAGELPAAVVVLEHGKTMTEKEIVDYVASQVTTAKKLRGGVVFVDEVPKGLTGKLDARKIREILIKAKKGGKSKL
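Purified P. pyralis luciferase, 10 nM final, with Km-level 10 uM D-luciferin and 10 uM ATP in 50 mM Tris acetate pH 7.5, 10 mM Mg acetate, 0.01% Tween-20, 0.05% BSA; 6-point qHTS titration about 60 µM downward; luminescence read.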
p53 reactivation = qHTS assay for re-activators of p53 using a Luc reporter; H1299 p53-A138V BP100-luciferase reporter, luminescence, 24 h; Potency, µM (series often up to 92.2 µM), for inactives: top-dose activity change, positive = activation, hits mostly activators; actives 0.063% (n = 320,000); also: % of control where 0% means no effect; nearly all actives have a fitted effect of over 45% in size
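H1299 (p53-null), stable ts p53-A138V + BP100-Luc; 1000 cells/well, Opti-MEM/10% FBS; cpd 4 pt, 1:5; 24 h, 37 deg C, 5% CO2; detection reagent 10 min RT; luminescence.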
* = called active by the depositor; [ ] = another dose, or the depositor's remark. Calls follow the shape of the dose curve; as a rule, active = well fitted curve in the direction sought with a large enough effect; inconclusive = small, poorly fitted or top-dose-only effect, or another doubt; inactive = no such curve, though single readings can be large; an effect the other way counts as inactive or inconclusive. Potency is read from the fitted curve at half-maximal effect.

Results for COc1ccc(OCc2cc(C(=O)NCc3cccc(C)n3)no2)c(Cl)c1 ?
ELG1 genotox: 26.2%; NPC1 promoter act: inconclusive; Rab9 promoter act: inconclusive; FLuc modulator: 23.9µM*; p53 reactivation: -1.1%

How did COCCCNC(=O)Cn1nnc(-c2ccc(NC(=O)c3ccccc3OC)cc2)n1 do in these assays?
ELG1 genotox: 1.0%; SMN2 splice up: -5.6%; NPC1 promoter act: 14.1%; Rab9 promoter act: 3.1%; FLuc modulator: -18.5%; p53 reactivation: 8.0%

How did CCCCc1nc2c(c3c1C[C@H](C)OC3)CN(C(=O)N[C@@H](C)c1ccccc1)CC2 do in these assays?
SMN2 splice up: 8.0%[9.22 µM]

How did COc1ccccc1Cc1nc2ccccc2nc1SCC(=O)Nc1ccccc1C(F)(F)F do in these assays?
FLuc modulator: -6.6%

Results for N#Cc1ccccc1NC(=O)c1ccc2c(Cl)c3c(nc2c1)CCCC3 ?
ELG1 genotox: 12.1%; SMN2 splice up: 10µM*; NPC1 promoter act: inconclusive; Rab9 promoter act: 3.55µM*; FLuc modulator: 3.79µM*; p53 reactivation: inconclusive

How did CN(C)Cc1c(-c2ccc(Cl)cc2)nc2ccccn12 do in these assays?
ELG1 genotox: inconclusive; SMN2 splice up: 12.6µM*; NPC1 promoter act: inconclusive; Rab9 promoter act: inconclusive; FLuc modulator: 12µM*; p53 reactivation: 0.8%

How did CC12C=CC(=O)C=C1CCC1C2=CCC2(C)C1CC[C@@H]2C(=O)CN1CCN(c2cc(N3CCCC3)nc(N3CCCC3)n2)CC1 (stereo not given in full) do in these assays?
SMN2 splice up: -14.0%

What do the screens show for `CC1CCN(C(=O)c2ccc3ccccc3c2)CC1`?
ELG1 genotox: inconclusive; NPC1 promoter act: 3.55µM*; Rab9 promoter act: 2.51µM*; FLuc modulator: 12µM*

How did O=C(O)c1ccc(NC(=O)c2cn(-c3ccccc3)nc2-c2ccc(F)cc2)cc1 do in these assays?
ELG1 genotox: 4.9%; NPC1 promoter act: 22.1%; Rab9 promoter act: inconclusive; FLuc modulator: 2.69µM*; p53 reactivation: 12.2%

What do the screens show for `COc1cccc2sc(Nc3nnc(-c4cccs4)o3)nc12`?
ELG1 genotox: inconclusive; SMN2 splice up: 14.1µM*; NPC1 promoter act: 3.98µM*; Rab9 promoter act: 1µM*; FLuc modulator: 4.78µM*; p53 reactivation: inconclusive

Results for O=C(Nc1cccnc1Cl)c1ccc2c(Cl)c3c(nc2c1)CCC3 ?
ELG1 genotox: 2.31µM*; SMN2 splice up: inconclusive; NPC1 promoter act: 1µM*; Rab9 promoter act: 0.708µM*; FLuc modulator: 0.849µM*; p53 reactivation: inconclusive

Results for CSc1ccccc1OCc1cc(C(=O)N(C)Cc2ccc(C)o2)no1 ?
ELG1 genotox: inconclusive; NPC1 promoter act: inconclusive; Rab9 promoter act: 3.98µM*; FLuc modulator: 16.9µM*; p53 reactivation: inconclusive

How did CCC(C)(C)NC(=O)C(c1ccc(F)cc1)N(CCOC)C(=O)CCC(=O)Nc1nccs1 (stereo not given) do in these assays?
ELG1 genotox: -2.6%; NPC1 promoter act: 2.8%; Rab9 promoter act: -4.0%; FLuc modulator: -1.1%; p53 reactivation: -2.4%

Results for CCOC(=O)N1CCN(c2ccc(S(=O)(=O)N3CCOCC3)cn2)CC1 ?
ELG1 genotox: 0.1%; p53 reactivation: -3.0%

What do the screens show for `COc1ccccc1C(=O)n1nc(-c2ccccc2)nc1NCc1ccco1`?
ELG1 genotox: 13.2%; SMN2 splice up: 12.6µM*; NPC1 promoter act: 17.2%; Rab9 promoter act: 1.5%; FLuc modulator: 1.8%; p53 reactivation: inconclusive

What do the screens show for `CC(C)(C)OC(=O)NCc1ccc(CNC(=O)c2[nH]cnc2C(=O)NCC(=O)OCc2ccccc2)cc1`?
ELG1 genotox: -0.9%; NPC1 promoter act: 3.2%; Rab9 promoter act: -0.9%; FLuc modulator: 7.0%

How did Cc1ccc(S(=O)(=O)N2CCCc3cc(NC(=O)c4ccc(Cl)cc4)ccc32)cc1 do in these assays?
FLuc modulator: 3.3%

What do the screens show for `CCn1nnc(NC(=O)c2cccc(-c3cc4ccccc4oc3=O)c2)n1`?
ELG1 genotox: inconclusive; SMN2 splice up: 12.6µM*; NPC1 promoter act: inconclusive; Rab9 promoter act: 2.51µM*; FLuc modulator: 15.1µM*; p53 reactivation: inconclusive

How did O=C(Nc1ccc(CN2CCOCC2)cc1)c1ccc(F)cc1 do in these assays?
ELG1 genotox: inconclusive; NPC1 promoter act: inconclusive; Rab9 promoter act: inconclusive; FLuc modulator: 21.3µM*; p53 reactivation: inconclusive

What do the screens show for `Cn1ncc2c(Cl)ncnc21`?
SMN2 splice up: -16.8%[9.22 µM]

How did COc1ccc(CNC(=O)Cn2ncn3nc(-c4cccs4)cc3c2=O)cc1 do in these assays?
FLuc modulator: -0.1%

How did COc1cccc(NC(=O)C(=O)NCCC2CCCCN2S(=O)(=O)c2ccccc2)c1 (stereo not given) do in these assays?
ELG1 genotox: 5.5%; NPC1 promoter act: -0.2%; Rab9 promoter act: 12.7%; FLuc modulator: 23.9µM*; p53 reactivation: 12.2%

How did N=C1SCC(=O)N1c1nc(-c2ccccc2)cs1 do in these assays?
ELG1 genotox: inconclusive; SMN2 splice up: 11.2µM*; NPC1 promoter act: 2.24µM*; Rab9 promoter act: 2µM*; FLuc modulator: 5.36µM*; p53 reactivation: 17.9%

What do the screens show for `O=C(N/N=C/c1cccc2nccnc12)c1ccncc1`?
ELG1 genotox: 0.5%; NPC1 promoter act: -5.3%; Rab9 promoter act: -3.9%; FLuc modulator: inconclusive; p53 reactivation: 14.3%

How did COc1ccccc1/C=C/C(=O)Nc1cccc(C(C)=O)c1 do in these assays?
ELG1 genotox: 1.5%; SMN2 splice up: 12.9%; NPC1 promoter act: 20.4%; Rab9 promoter act: 27.4%; FLuc modulator: 10.7µM*; p53 reactivation: 0.4%

Results for COc1ccc2c(c1)CCc1c(C(=O)N3CC4(C)CC3CC(C)(C)C4)noc1-2 (stereo not given) ?
ELG1 genotox: -6.8%; SMN2 splice up: -16.8%; NPC1 promoter act: -2.0%; Rab9 promoter act: -7.0%; FLuc modulator: -1.9%; p53 reactivation: -3.4%

How did O=C(CSc1ncn[nH]1)Nc1cccc(S(=O)(=O)N2CCCCCC2)c1 do in these assays?
ELG1 genotox: 0.0%; SMN2 splice up: -19.9%; NPC1 promoter act: -1.7%; Rab9 promoter act: -1.0%; FLuc modulator: inconclusive; p53 reactivation: 9.8%

Results for COc1ccc(NC(=O)c2ccc(N3CCOCC3)nc2)cc1 ?
ELG1 genotox: -0.8%; NPC1 promoter act: 2.1%; Rab9 promoter act: 6.0%; FLuc modulator: 1.3%; p53 reactivation: 0.2%
